# In PubChem BioAssay AID1508600 (Functional Genomics Laboratory (NCATS/FGL), 2020):
# Among all 53,000 sequences or so, about 3,700 (7%) were called active. This excerpt belongs to a sample that is enriched for actives. A number with no mark means an inactive call.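 Rule for the calls: active = gene knockdowns whose robust z-score for IL-1 alpha signal is at least 2 or at most -2, so actives lie on both sides; inactive = the rest.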
# Experiment: Components of the Cytosolic LPS Sensing Pathway: Gene Identification via Genome-wide siRNA Screen
# Details: RAW264.7 macrophages, IL-1a HTRF, actives lie on both sides, screened at 100 nM (by protocol), cells primed 5 h with Pam3CSK4 first
# Excerpt: Non-canonical inflammasome activation by cytosolic LPS is a critical component of the host response to Gram-negative bacterial infection, however we lack a comprehensive understanding of the cellular processes that control this pathway. Here we describe a genome-wide siRNA screen to identify genes regulating the mouse macrophage IL-1 alpha response to cytosolic LPS.
# RAW264.7 cells were maintained in complete DMEM media, comprising DMEM with 4.5 g/L glucose, 10% FBS (Gemini Bio-Products, West Sacramento, CA), 2 mM Glutamine (Lonza) and 20 mM HEPES (Lonza), hereafter complete DMEM.
# The RNAi screen was conducted in 384-well format using the Ambion Silencer Mouse Genome siRNA Library (#4391425), which consists of three unique, nonoverlapping, nonpooled siRNAs for each of 17,000 gene targets. siRNA reagents ([…]) were stamped into 384-well white flat-bottom microplates (Corning, 3570) using a Velocity11 VPrep liquid handling system (Agilent) integrated into a BioCel robotic platform (Agilent) in columns 1-22, leaving columns 23-24 empty for negative (Ambion, Negative control #1) and positive (mouse Casp4) controls, respectively. The median value of each plate's negative control column was used to normalize sample wells, and the positive control was used to assess transfection efficiency and assay performance.
# Lipofectamine RNAiMAX Transfection Reagent ([…]; Invitrogen) was added in […] serum-free, antibiotic-free media to plate wells using a Thermo Scientific Matrix WellMate and Microplate Stacker. Plates were incubated for 45 min at room temperature to allow for the sufficient formation of siRNA-lipid complexes. Cells were seeded at a density of 1x10^4 cells per well in 20 microL media containing 20% (vol/vol) FBS without antibiotics. The final concentration of siRNA in each well was 100 nM. Cells were cultured for 48h at 37 degrees C in 5% CO2 before addition of […] of TLR ligand Pam3CSK4 for 5 hours. The medium was then removed, replaced with […] growth media and cell were transfected with […] of LipidA and TransIT-TKO (Mirus) for 24 hour. At the end of the LipidA treatment, […] of supernatant was transferred to a 384 Greiner Bio-one non-binding low volume plate and […] of IL-1a HTRF reagent (Cisbio, 62MIL1APEH) was added and incubated at room temperature overnight. The plates were read on an EnVision plate reader (PerkinElmer). Cell viability was measured by adding 20ul Cell Titer Glo to the original plate and running a luminescence read on the EnVision. The quantified IL-1a signal for each siRNA gene-targeted well was divided by the median of the negative control wells and multiplied by 100 to achieve a negative control normalized value for each well/siRNA. This normalized value was then used to generate a robust z-score by first taking the log of each value and then by subtracting the median and dividing by the […].
row,Sequence,z-score
1,GCUGUACCCGAAUGAGUUUTT against Mgat2,2.54 (active)
2,CCAUAUAUUAUGGACCUUATT against Hepacam2,-0.576
3,GCGGAUUCAGCUGAUGAUGTT against Sash1,-1.32
4,GGGAAGAGAAAACUGGACUTT against Xrcc1,3.01 (active)
5,GGAAUAUUGGUUGUGAUGATT against Ralb,-0.197
6,CCCAGUGGUUUUAAAGCAUTT against Commd3,-1.64
7,CCAAGAAAAGUCCAGAAGCTT against Rorb,0.379
8,GUUAGAUGCCCUCAAGUUCTT against Trappc6a,-0.857
9,CCCUCAAAGUCAUUUCAAATT against Cfap43,-1.61
10,GGAGACAUGCAAUGAACUUTT against Ica1l,1.02
11,GCGCAUUGUGUUCUGGUCUTT against Zswim4,-1.55
12,GGUUAAACUACAACAGUUGTT against Tmco5,1.04
13,CCUUGAUACCUUUCCAUGUTT against 9130008F23Rik,-0.68
14,GGAAGGAACCGUUCUAUAATT against Serpinc1,0.221
15,GGCUUUGAAGAAGAGCUUUTT against Atp6v0a4,-0.775
16,CCCUUUACAUUACUCUAGCTT against Olfr715,0.141
17,GGUCAUGAAAAUUAAAGCATT against 1110059G10Rik,-2.31 (active)
18,GCUCAGUCUCUUGGGUGGUTT against Cel,2.27 (active)
19,GAUGUCCUUCACCUUUGCCTT against Atp5d,-1.9
20,GCUAUUAAGUUUACCCUAGTT against A730089K16Rik,-1.31
21,GGUACUUUCGGACUCAGUUTT against Ipp,-0.0605
22,GGUAGACCUAGAACAGCACTT against Ttyh2,-0.495
23,GGACUCAAGAGAAAUUCAATT against Nod2,2.19 (active)
24,GGUAUACAGGAUGUUAAGGTT against Pdlim4,0.889
25,GGCAGUAGCCAGAAGGCAUTT against Rnf215,0.373
26,GGUAUAAUUGGAAUUGUGATT against Morc1,-0.658
27,GGGCCAUUUUAGGUCCUUUTT against Rbm7,0.112
28,GGAUACAAAGAGAGUUGUCTT against Eif3c,1.23
29,CGGCAUCAUUCAUUCAUUATT against Pacrgl,2.01 (active)
30,GGCCACAUUGUCCUAUCAGTT against Cdh16,0.0595
